Assay results: PubChem BioAssay (NCATS)
Inconclusive results are not listed. Values without a mark were called inactive. Active and inactive are the calls of the source. Calls come from the whole dose curve; as a rule, active = well fitted cell-killing curve with a large enough effect; inconclusive = small, poorly fitted or top-dose-only effect, or effect the other way; inactive = flat fitted curve, though single readings scatter.

experiment: MultiTox-Fluor Cytotoxicity Assay - LYMP1-002 - Live Cells (AID 955); conditions: LYMP1-002 lymphoblastoid live-cell protease fluorescence viability; series mostly up to 46.1 µM; viability change, negative = cytotoxic: at the top concentration
Description: NIH Chemical Genomics Center [NCGC]
NIH Molecular Libraries Screening Centers Network [MLSCN]
National Institutes of Environmental Health Sciences [NIEHS]
National Toxicology Program [NTP]
We have developed a 1536-well cell-based assay for quantitative high throughput screening (qHTS) against a number of cell lines to determine in vitro cytotoxicity of small molecules. This particular assay uses a human lymphoblastoid cell line (LYMP1-002) purchased from Coriell Institute.
NCGC Assay Protocol Summary:
The MultiTox-Fluor Cytotoxicity Assay (Promega) is a homogeneous method to simultaneously measure the relative number of live and dead cells in culture by detecting changes in cell membrane integrity. There are two fluorogenic peptide substrates in the assay reagent. Viable cells are determined when the cell-permeant substrate (GF-AFC) enters the cell and is cleaved by protease from live cells resulting in liberated fluorophore. This live-cell protease activity restricted to viable cells is proportional to cell number. The dead cells are determined by using fluorogenic cell-impermeant peptide substrate (bis-AAF-R110) which cleaved by dead cell proteases leaking from damaged cell membrane.
Using the MultiTox-Fluor Cytotoxicity Assay, the relative number of live cells was measured in the lymphoblastoid cell line with complete culture medium following compound treatment for 16 hours. The assay was performed in opaque black Kalypsys 1536-well plates. In the screen, tetraoctylammonium bromide was used as positive control. Library compounds were measured for their ability to cause acute toxicity in the cell line, as reflected by a decrease in live cell protease activity, in a concentration-dependent manner. […] AC50 values were determined from concentration-response data modeled with the standard Hill equation.
qHTS protocol for MultiTox-Fluor Cytotoxicity assay
[Step] [Parameter] [Value] [Description]
1. Reagent; 5 uL; 2500 lymphoblastoid cells/well
2. Time; 5 hr; 37 C incubation
4. Controls; 23 nL; Tetraoctylammonium bromide 6.4pM to 92 uM
5. Time; 16 hr; 37 C incubation
6. Reagent; 5 uL; MuliTox-Fluor Assay reagent
7. Time; 60 min; Room Temperature
8. Detection; live-cell fluorescence (Ex/Em=405/510); EnVision plate reader
Keywords: cell viability, cytotoxicity, lymphoblastoid cell line, fluorescence, NTPHTS, NTPHTS_NCGC, NIEHS, EPA, DSSTox, MLSMR, MLSCN, NIH Roadmap, qHTS, NCGC
% is set by controls: 0 for no effect and ±100 for the full control effect.

Row | SMILES | viability change, negative = cytotoxic [%] | outcome
1 | ClC1=C(Cl)C2(Cl)C3C4C=CC(C4)C3C1(Cl)C2(Cl)Cl (stereo not given) | -17.6 | –
2 | c1nc[nH]n1 | -0.527 | –
3 | Clc1nc(Cl)nc(Cl)n1 | 1.3 | –
4 | C[C@H]1CCCC(=O)CCC/C=C/c2cc(O)cc(O)c2C(=O)O1 | – | inactive
5 | ClC(Cl)=C(c1ccc(Cl)cc1)c1ccc(Cl)cc1 | – | inactive
6 | O=NN(CCO)CCO | -0.189 | –
7 | CCCOC(=O)c1ccccc1C(=O)OCCC | -4.18 | –
8 | O=C(O)COc1ccc(Cl)cc1Cl | – | inactive
9 | CCCC(=O)Cl | 11.1 | –
10 | NC(=S)Nc1ccccc1 | – | inactive
11 | CC(C)(C)OO | – | inactive
12 | O=[N+]([O-])c1cccc2ccccc12 | 2.54 | –
13 | CCC[CH2][Sn]([Cl])([Cl])[Cl] | 11.1 | –
14 | CCCCOC(=O)c1ccccc1C(=O)OCCCC | 3.32 | –
15 | Clc1cccc(C(Cl)(Cl)Cl)n1 | 8.75 | –
16 | CC(=O)[O-].CC(=O)[O-].O.O.O.[Pb+2] | – | inactive
17 | ClC(Cl)=C(Cl)Cl | – | inactive
18 | C=C(C)C#N | 2.85 | –
19 | CC(Cl)Cl | -0.947 | –
20 | COc1ccc(C=O)cc1OC | 3.17 | –

Row | SMILES | viability change, negative = cytotoxic [%] | outcome
21 | Cc1cccc(C#N)c1 | -6.8 | –
22 | C=CCc1ccc2c(c1)OCO2 | -1.61 | –
23 | OCC(Br)CBr (stereo not given) | 5.61 | –
24 | Cc1ccc(O)c(C)c1 | -0.831 | –
25 | CCOP(=S)(OCC)SCSC(C)(C)C | -6.75 | –
26 | COC1=CC(=O)O[C@@H](/C=C/c2ccc3c(c2)OCO3)C1 | -10.1 | –
27 | Cc1ccc2ccccc2c1 | -1.42 | –
28 | Clc1nc(Cl)nc(Nc2ccccc2Cl)n1 | 2.95 | –
29 | C1CCC2CCCCC2C1 (stereo not given) | 3.86 | –
30 | COC1=CC(=O)OC(CCc2ccccc2)C1 (stereo not given) | 5.27 | –
31 | O=[N+]([O-])c1ccc(Cl)c(Cl)c1 | 11.1 | –
32 | c1ccc2c(c1)CCCC2 | 0.172 | –
33 | ClC1=C(Cl)C2(Cl)C3C(Cl)C=CC3C1(Cl)C2(Cl)Cl (stereo not given) | -3.74 | –
34 | Cc1ccc([N+](=O)[O-])cc1C | -1.37 | –
35 | c1ccc(N=Nc2ccccc2)cc1 | 0.355 | –
36 | N#CCCCl | – | inactive
37 | O=NN(c1ccccc1)c1ccccc1 | 11.3 | –
38 | Nc1ccccc1Cl | -3.46 | –
39 | C=CCc1ccc(OC)cc1 | 6.04 | –
40 | Nc1ccc(Br)cc1 | -15.4 | –
